Inconclusive results are not listed. The source made the active and inactive calls. Unless noted, the call rests on the fitted dose curve; in most records, active means well fitted curve in the direction sought with a large enough effect in the repeat runs; inconclusive means weak or mixed curves; inactive means no such curve, though single readings can be large; an effect the other way counts as inactive or inconclusive.
Legend:
[1] = qHTS assay for small molecule agonists of the p53 signaling pathway (AID 651631; calls by dose curve; further: nearly all actives have a fitted effect of over 15% in size)
Outline: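 We treat p53RE-bla HCT-116 cells with compounds for 16 h at 37 °C, add LiveBLAzer B/G FRET substrate for 2 h at room temperature, and measure fluorescence intensity.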

[2] = qHTS assay for small molecules that induce genotoxicity in human embryonic kidney cells expressing luciferase-tagged ATAD5 (AID 651632); further: nearly all actives have a fitted effect of over 15% in size
Outline: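 HEK293T cells carrying a luciferase reporter tagged to ATAD5 were exposed to compound or DMSO vehicle for 16 hr at 37C, 5% CO2. Amplite was added, and after 30 min at room temperature luciferase activity was read as a marker of ATAD5 induction.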

[3] = qHTS assay for small molecule agonists of the p53 signaling pathway - cell viability (AID 651633; calls by dose curve;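 further: p53RE-bla HCT reporter cells with a stable beta-lactamase p53 reporter; series mostly up to about 83 µM; nearly all actives have a fitted effect of over 30% in size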)
Outline: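 Viability counter-read: CellTiter-Glo luminescence (30 min, room temperature) in the same p53RE-bla plates. These plates had been exposed to compounds for 16 h at 37 C.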

[4] = qHTS assay for small molecules that induce genotoxicity in human embryonic kidney cells expressing luciferase-tagged ATAD5 - cell viability (AID 651634; calls by dose curve; further: nearly all actives have a fitted effect of over 25% in size)
Outline: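 HEK293T cells expressing luciferase-tagged ATAD5 were exposed to compound or DMSO for 15.5 hr at 37C, 5% CO2. Viability was then read as live-cell protease activity by CellTiter-Fluor fluorescence after 30 min at 37C.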

[5] = qHTS assay for small molecule disruptors of the mitochondrial membrane potential - cell viability (AID 720634; calls by dose curve;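 further: human HepG2 liver cancer cells; series mostly up to about 83 µM; nearly all actives have a fitted effect of over 20% in size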)
Outline: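 HepG2 cells seeded overnight at 37 C, then exposed to compound or DMSO for 1 hr at 37 C, 5% CO2. m-MPI dye added, then CellTiter-Glo for 30 min at room temperature; viability read as ATP luminescence.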

[6] = qHTS assay for small molecule disruptors of the mitochondrial membrane potential (AID 720635)
Outline: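 Mitochondrial membrane potential tracked with Mito-MPS dye, red aggregates (ex 540/em 590 nm) against green monomers (ex 490/em 535 nm). Compound treatment 1 hr at 37C, dye 30 min in HepG2.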

[7] = qHTS assay to test for compound auto fluorescence at 590 nm (red) in HepG2 cells (AID 720674)
Outline: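 Red autofluorescence (Ex/Em 540/590 nm, Rose Bengal sodium equivalents) was measured in HepG2 cells, 2,000 per well in MEM plus 10% FBS, plated overnight at 37 C. Readings were taken 1 hr after adding 23 nL compound or DMSO, at 37 C and 5% CO2.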

[8] = qHTS assay to test for compound auto fluorescence at 535 nm (green) in HepG2 cells (AID 720675)
[9] = qHTS assay to test for compound auto fluorescence at 460 nm (blue) in HEK293 cells (AID 720678)
Outline: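 HEK293 cells (2,000/well, medium with 10% dialyzed FBS) attached 4-5 hr, then exposed to compound overnight at 37C, 5% CO2. Blue fluorescence read at 405/460 nm, with triamterene as reference fluorophore.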

[10] = qHTS assay to test for compound auto fluorescence at 590 nm (red) in HEK293 cells (AID 720679)
Outline: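 HEK293 cells (2,000/well, 10% dialyzed FBS) attached 4-5 hr, then dosed with compound or DMSO and incubated overnight at 37C, 5% CO2. Red fluorescence read at 540/590 nm, Rose Bengal sodium as reference fluorophore.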

[11] = qHTS assay to test for compound auto fluorescence at 535 nm (green) in HEK293 cells (AID 720680)
[12] = qHTS assay to test for compound auto fluorescence at 460 nm (blue) in HEK293 cell free culture (AID 720681)
Outline: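 Blue fluorescence (Ex 405/Em 460 nm, triamterene-equivalent) was read immediately after pin transfer of compound or DMSO into medium (DMEM, 10% FBS) without cells.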

[13] = qHTS assay to test for compound auto fluorescence at 590 nm (red) in HEK293 cell free culture (AID 720683)
Outline: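 Red-channel autofluorescence of compounds in culture medium (DMEM, 10% FBS), no cells, measured at 540/590 nm. Rose Bengal sodium is the reference fluorophore for equivalence.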

[14] = qHTS assay to test for compound auto fluorescence at 590 nm (red) in HepG2 cell free culture (AID 720684)
Outline: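 Steps: dispense MEM/10% FBS medium, no cells; pin compound or DMSO vehicle; read red channel, Ex/Em 540/590 nm. Output given as Rose Bengal sodium equivalents.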

[15] = qHTS assay to test for compound auto fluorescence at 460 nm (blue) in HepG2 cell free culture (AID 720685)
Outline: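 Compound (23 nL) or DMSO pinned into cell-free MEM with 10% FBS; blue fluorescence read at 405/460 nm excitation/emission, expressed as auto-fluorescence equivalency to triamterene.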

[16] = qHTS assay to test for compound auto fluorescence at 535 nm (green) in HepG2 cell free culture (AID 720686)
[17] = qHTS assay to test for compound auto fluorescence at 460 nm (blue) in HepG2 cells (AID 720687)
Outline: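 Blue-channel autofluorescence (Ex/Em 405/460 nm, triamterene-equivalent) was measured after 1 hr compound exposure at 37 C, 5% CO2. Cells were HepG2, plated overnight at 37 C in MEM plus 10% FBS.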

[18] = molecular target: Glucocorticoid receptor (Homo sapiens) (UniProt P04150); assay: qHTS assay to identify small molecule agonists of the glucocorticoid receptor (GR) signaling pathway (AID 720691; active means well fitted activation curve with a large enough effect in the signal ratio in the repeat runs, not every such curve was filed as active; the % refers to the signal ratio)
Chain of Glucocorticoid receptor (Homo sapiens) (P04150 whole entry, looked up): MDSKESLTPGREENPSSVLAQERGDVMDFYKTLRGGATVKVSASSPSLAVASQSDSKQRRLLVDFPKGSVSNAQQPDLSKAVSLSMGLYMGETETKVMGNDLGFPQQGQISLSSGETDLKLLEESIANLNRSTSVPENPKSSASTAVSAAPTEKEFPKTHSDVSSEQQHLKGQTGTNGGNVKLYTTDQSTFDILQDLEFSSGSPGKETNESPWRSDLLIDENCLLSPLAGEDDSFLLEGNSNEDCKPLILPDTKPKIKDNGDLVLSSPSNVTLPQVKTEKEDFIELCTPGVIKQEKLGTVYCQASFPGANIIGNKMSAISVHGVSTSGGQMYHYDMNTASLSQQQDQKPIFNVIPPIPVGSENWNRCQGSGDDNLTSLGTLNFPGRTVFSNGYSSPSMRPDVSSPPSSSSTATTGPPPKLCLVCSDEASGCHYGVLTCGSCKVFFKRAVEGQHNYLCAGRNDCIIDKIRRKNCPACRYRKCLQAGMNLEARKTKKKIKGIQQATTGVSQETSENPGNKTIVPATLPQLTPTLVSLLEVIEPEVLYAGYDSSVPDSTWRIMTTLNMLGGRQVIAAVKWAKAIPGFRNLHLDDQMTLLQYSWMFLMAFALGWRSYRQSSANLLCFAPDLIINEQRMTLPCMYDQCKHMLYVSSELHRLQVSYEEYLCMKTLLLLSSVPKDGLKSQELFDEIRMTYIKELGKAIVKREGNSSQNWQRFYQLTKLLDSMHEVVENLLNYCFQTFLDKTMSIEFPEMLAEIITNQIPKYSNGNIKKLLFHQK
Outline: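 GR-bla HeLa cells (beta-lactamase reporter under glucocorticoid response element) were plated 4 h at 37 C/5% CO2, given compounds in DMSO, and incubated 18 h at 37 C. LiveBLAzer B/G FRET substrate was added for 2 h at room temperature, then fluorescence intensity read.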

[19] = molecular target: Glucocorticoid receptor (Homo sapiens) (UniProt P04150); assay: qHTS assay to identify small molecule antagonists of the glucocorticoid receptor (GR) signaling pathway (AID 720692; active means well fitted inhibition curve with a large enough effect in the signal ratio in the repeat runs, not every such curve was filed as active; the % refers to the signal ratio)
Outline: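 GR-bla HeLa cells (beta-lactamase reporter under glucocorticoid response element) were pre-plated 4 h at 37 C, treated with compounds plus 5 nM dexamethasone (final) for 18 h, then read by LiveBLAzer B/G FRET fluorescence after 2 h.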

[20] = qHTS assay to identify small molecule antagonists of the androgen receptor (AR) signaling pathway - cell viability counter screen (AID 743033; further: nearly all actives have a fitted effect of over 45% in size)
[21] = qHTS assay to identify small molecule antagonists of the androgen receptor (AR) signaling pathway using the MDA cell line - cell viability counter screen (AID 743041; further: nearly all actives have a fitted effect of over 45% in size)
Outline: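 Cells were plated at 3,000 per well and left 5 h. Compounds in DMSO were then pinned in, followed by R1881. After 16 h at 37C, CellTiter-Fluor fluorescence gave viability.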

[22] = qHTS assay to identify small molecule antagonists of the thyroid receptor (TR) signaling pathway - cell viability counter screen (AID 743064); further: nearly all actives have a fitted effect of over 50% in size
Outline: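 In rat pituitary GH3.TRE-Luc reporter cells co-exposed to compound and 1 nM T3 for 23.5 h, cytotoxicity was assessed with CellTiter-Fluor in the same wells, read by fluorescence.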

[23] = qHTS assay to identify small molecule antagonists of the thyroid receptor (TR) signaling pathway (AID 743065); further: series mostly up to about 70 µM; nearly all actives have a fitted effect of over 55% in size
Outline: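 Antagonism measured as loss of luciferase signal in GH3 cells stably carrying a TRE-luciferase reporter, co-treated with compound and T3 (1 nM final) for 23.5 h at 37 C. Viability was read in the same well by CellTiter-Fluor.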

[24] = test system: thyroid hormone receptor (rat, GH3 cells); assay: qHTS assay to identify small molecule agonists of the thyroid receptor (TR) signaling pathway (AID 743066; calls by dose curve)
[25] = molecular target: Estrogen receptor (Homo sapiens) (UniProt P03372); assay: qHTS assay to identify small molecule antagonists of the estrogen receptor alpha (ER-alpha) signaling pathway (AID 743069; active means well fitted curve in the direction sought with a large enough effect in the signal ratio in the repeat runs, not every such curve was filed as active; the % refers to the signal ratio)
Chain of Estrogen receptor (Homo sapiens) (P03372 whole entry, looked up): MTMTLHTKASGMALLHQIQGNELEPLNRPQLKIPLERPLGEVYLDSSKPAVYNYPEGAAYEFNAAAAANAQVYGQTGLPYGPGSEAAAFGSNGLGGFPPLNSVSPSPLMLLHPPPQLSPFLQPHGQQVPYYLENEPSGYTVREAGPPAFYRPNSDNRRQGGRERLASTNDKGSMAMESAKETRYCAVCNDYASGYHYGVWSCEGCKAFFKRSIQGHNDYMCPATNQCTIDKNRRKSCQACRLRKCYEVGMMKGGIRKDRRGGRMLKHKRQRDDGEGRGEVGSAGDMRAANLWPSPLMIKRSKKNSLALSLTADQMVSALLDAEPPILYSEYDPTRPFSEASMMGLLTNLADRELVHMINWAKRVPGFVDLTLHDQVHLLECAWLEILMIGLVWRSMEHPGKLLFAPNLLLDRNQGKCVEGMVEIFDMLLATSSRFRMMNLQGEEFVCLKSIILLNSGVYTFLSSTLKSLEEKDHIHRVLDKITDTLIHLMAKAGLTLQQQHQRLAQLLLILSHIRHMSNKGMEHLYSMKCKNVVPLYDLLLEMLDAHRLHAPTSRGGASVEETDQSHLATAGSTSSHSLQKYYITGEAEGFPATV
Outline: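 ER-alpha-UAS-bla GripTite HEK293 line; 2% charcoal-stripped FBS overnight; plated, 4 hr 37C/5% CO2; cpd in DMSO + 17beta-estradiol, 18 hr 37C; LiveBLAzer B/G FRET substrate 2 hr RT; fluorescence intensity.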

[26] = qHTS assay to identify small molecule antagonists of the estrogen receptor alpha (ER-alpha) signaling pathway - cell viability counter screen (AID 743074; calls by dose curve;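 further: HEK293 cells carrying ER-alpha-UAS-bla reporter stimulated with 17beta-estradiol; nearly all actives have a fitted effect of over 45% in size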)
[27] = molecular target: Estrogen receptor (Homo sapiens) (UniProt P03372); assay: qHTS assay to identify small molecule agonists of the estrogen receptor alpha (ER-alpha) signaling pathway (AID 743075; calls by dose curve;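 further: HEK293 GripTite cells with ER-alpha and UAS-driven beta-lactamase reporter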)
[28] = molecular target: Estrogen receptor (Homo sapiens) (UniProt P03372); assay: qHTS assay to identify small molecule agonists of the estrogen receptor alpha (ER-alpha) signaling pathway using the BG1 cell line (AID 743079); further: nearly all actives have a fitted effect of over 20% in size
[29] = qHTS assay to identify small molecule antagonists of the estrogen receptor alpha (ER-alpha) signaling pathway using the BG1 cell line (AID 743080; calls by dose curve;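 further: BG1 cells stimulated with 17beta-estradiol alongside compound; series mostly up to about 70 µM; nearly all actives have a fitted effect of over 25% in size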)
Outline: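 BG1-Luc-4E2 cells (endogenous full-length ER-alpha, 4xERE luciferase) hormone-starved 5 days in charcoal-stripped FBS, plated 4,000/well for 24 h, then compound plus 17beta-estradiol for 21.5 h at 37 C; ONE-Glo luminescence read.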

[30] = qHTS assay to identify small molecule antagonists of the estrogen receptor alpha (ER-alpha) signaling pathway using the BG1 cell line - cell viability counter screen (AID 743081);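 further: compound given together with 17beta-estradiol as the ER stimulus; series mostly up to about 70 µM; nearly all actives have a fitted effect of over 45% in size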
Aromatase (Homo sapiens) = Aromatase (Homo sapiens) (UniProt P11511); assay: qHTS assay to identify aromatase inhibitors (AID 743083); further: series mostly up to about 70 µM; nearly all actives have a fitted effect of over 55% in size
Chain of Aromatase (Homo sapiens) (P11511 whole entry, looked up): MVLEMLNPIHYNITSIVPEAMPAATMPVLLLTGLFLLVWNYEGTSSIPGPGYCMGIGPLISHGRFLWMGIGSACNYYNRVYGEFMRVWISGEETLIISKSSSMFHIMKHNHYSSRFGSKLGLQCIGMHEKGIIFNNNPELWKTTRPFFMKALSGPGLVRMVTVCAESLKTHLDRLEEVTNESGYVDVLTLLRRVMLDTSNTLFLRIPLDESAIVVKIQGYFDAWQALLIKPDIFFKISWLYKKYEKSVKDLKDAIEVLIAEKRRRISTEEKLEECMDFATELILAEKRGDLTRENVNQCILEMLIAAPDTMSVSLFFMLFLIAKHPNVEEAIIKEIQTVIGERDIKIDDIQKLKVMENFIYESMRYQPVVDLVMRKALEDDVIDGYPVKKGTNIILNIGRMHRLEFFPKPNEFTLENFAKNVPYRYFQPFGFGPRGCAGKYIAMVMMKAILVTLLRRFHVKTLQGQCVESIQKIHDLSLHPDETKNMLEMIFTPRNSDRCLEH

[31] = qHTS assay to identify aromatase inhibitors - cell viability counter screen (AID 743084);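 further: cells stimulated with testosterone during compound exposure; nearly all actives have a fitted effect of over 55% in size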
[32] = molecular target: Aryl hydrocarbon receptor (Homo sapiens) (UniProt P35869); assay: qHTS assay to identify small molecule that activate the aryl hydrocarbon receptor (AhR) signaling pathway (AID 743085);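 further: HG2L7.5c1 human HepG2 liver cells with stably integrated DRE-driven firefly reporter; series mostly up to about 70 µM; nearly all actives have a fitted effect of over 15% in size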
Chain of Aryl hydrocarbon receptor (Homo sapiens) (P35869 whole entry, looked up): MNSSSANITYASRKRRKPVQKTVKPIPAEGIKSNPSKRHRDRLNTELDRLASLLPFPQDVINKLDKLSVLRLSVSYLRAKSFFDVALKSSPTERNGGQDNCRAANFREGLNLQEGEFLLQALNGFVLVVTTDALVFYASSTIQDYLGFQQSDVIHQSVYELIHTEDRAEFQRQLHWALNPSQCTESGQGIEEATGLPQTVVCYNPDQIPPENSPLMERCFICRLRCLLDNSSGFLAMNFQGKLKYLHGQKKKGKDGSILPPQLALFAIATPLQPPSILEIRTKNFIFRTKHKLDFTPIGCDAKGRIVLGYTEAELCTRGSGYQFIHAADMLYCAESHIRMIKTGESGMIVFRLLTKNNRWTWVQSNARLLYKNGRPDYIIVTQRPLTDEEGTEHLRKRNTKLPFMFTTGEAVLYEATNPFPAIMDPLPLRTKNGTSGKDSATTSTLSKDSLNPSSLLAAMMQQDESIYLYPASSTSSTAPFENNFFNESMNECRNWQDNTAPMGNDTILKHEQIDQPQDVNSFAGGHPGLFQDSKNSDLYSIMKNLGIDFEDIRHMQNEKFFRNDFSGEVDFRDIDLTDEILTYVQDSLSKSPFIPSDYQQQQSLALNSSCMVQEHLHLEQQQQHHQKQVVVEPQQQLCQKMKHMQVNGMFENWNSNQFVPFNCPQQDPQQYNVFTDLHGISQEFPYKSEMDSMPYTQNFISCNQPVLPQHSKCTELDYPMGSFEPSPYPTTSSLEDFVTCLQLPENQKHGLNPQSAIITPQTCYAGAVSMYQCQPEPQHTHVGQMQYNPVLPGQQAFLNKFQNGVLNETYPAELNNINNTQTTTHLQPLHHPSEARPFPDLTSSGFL
Outline: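 AhR agonist activity is inferred from enhanced light output of a DRE-controlled firefly luciferase reporter in HepG2 cells, measured with ONE-Glo following 24 h treatment at 37C.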

[33] = qHTS assay to identify small molecule that activate the aryl hydrocarbon receptor (AhR) signaling pathway - cell viability counter screen (AID 743086)
Outline: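 Cytotoxicity counter screen: CellTiter-Fluor signal (30 min, 37 C) in 4000 HepG2 cells/well carrying the DRE-luciferase reporter, following 24 h compound exposure at 37 C.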

[34] = molecular target: Peroxisome proliferator-activated receptor gamma (Homo sapiens) (UniProt P37231); assay: qHTS assay to identify small molecule agonists of the peroxisome proliferator-activated receptor gamma (PPARg) signaling pathway (AID 743094; active means well fitted activation curve with a large enough effect in the signal ratio in the repeat runs, not every such curve was filed as active; the % refers to the signal ratio)
Chain of Peroxisome proliferator-activated receptor gamma (Homo sapiens) (P37231 whole entry, looked up): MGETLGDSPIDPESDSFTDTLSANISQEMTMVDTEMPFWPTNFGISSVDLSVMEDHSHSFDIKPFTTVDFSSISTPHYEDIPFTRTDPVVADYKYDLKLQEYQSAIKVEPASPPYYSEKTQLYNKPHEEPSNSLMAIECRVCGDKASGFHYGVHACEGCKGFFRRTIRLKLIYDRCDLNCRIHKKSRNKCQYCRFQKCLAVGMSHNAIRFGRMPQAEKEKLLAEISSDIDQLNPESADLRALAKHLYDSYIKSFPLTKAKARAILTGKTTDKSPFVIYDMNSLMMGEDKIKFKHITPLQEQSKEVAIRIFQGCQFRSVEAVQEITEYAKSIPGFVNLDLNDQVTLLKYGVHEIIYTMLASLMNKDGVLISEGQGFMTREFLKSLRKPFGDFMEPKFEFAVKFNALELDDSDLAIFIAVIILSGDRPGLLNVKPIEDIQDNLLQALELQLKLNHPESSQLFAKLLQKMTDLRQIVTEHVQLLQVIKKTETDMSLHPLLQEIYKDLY
Outline: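 GeneBLAzer PPARg UAS-bla HEK293H cells carrying a stably integrated beta-lactamase reporter were pre-incubated 5 h at 37C, then exposed to compounds in DMSO for 17 h at 37C; LiveBLAzer B/G FRET substrate was added for 1 h at room temperature and fluorescence read.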

[35] = molecular target: Acetylcholinesterase (Homo sapiens) (UniProt P22303); assay: Acetylcholinesterase (AChE) small molecule antagonists: enzyme-based qHTS assay (AID 1347397; calls by dose curve; further: nearly all actives have a fitted effect of over 55% in size); details: Potency: AChE enzyme activity inhibition; outcome: AChE enzyme activity inhibition
Chain of Acetylcholinesterase (Homo sapiens) (P22303 whole entry, looked up): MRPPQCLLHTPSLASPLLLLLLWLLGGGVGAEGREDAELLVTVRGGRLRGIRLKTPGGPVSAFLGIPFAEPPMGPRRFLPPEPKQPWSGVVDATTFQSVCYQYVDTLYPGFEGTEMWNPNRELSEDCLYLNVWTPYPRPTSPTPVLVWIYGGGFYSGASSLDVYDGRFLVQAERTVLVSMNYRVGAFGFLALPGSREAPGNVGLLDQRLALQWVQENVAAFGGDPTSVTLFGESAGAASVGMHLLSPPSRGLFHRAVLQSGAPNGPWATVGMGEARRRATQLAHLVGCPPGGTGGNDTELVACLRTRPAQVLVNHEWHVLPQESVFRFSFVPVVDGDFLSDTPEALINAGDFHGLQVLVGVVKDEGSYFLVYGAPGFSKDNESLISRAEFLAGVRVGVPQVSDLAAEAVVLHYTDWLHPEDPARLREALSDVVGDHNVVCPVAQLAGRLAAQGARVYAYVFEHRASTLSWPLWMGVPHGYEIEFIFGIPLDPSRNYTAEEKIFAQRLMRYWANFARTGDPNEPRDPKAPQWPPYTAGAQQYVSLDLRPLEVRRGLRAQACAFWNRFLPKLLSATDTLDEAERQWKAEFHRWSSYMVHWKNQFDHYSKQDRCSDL
Outline: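 rhAChE 50 mU/mL (dispensed) + cpd or DMSO, 30 min RT; add DTNB/acetylthiocholine cocktail, 10 min RT; colorimetric thiocholine readout. qHTS, 1536-well format.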

[36] = molecular target: Acetylcholinesterase (Homo sapiens) (UniProt P22303); assay: Acetylcholinesterase (AChE) small molecule antagonists: fluorescence cell-based qHTS assay (AID 1347398; calls by dose curve; further: nearly all actives have a fitted effect of over 50% in size); details: Potency: AChE activity; outcome: AChE activity
Outline: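 Read-out is Thiolite Green fluorescence at Ex/Em = 490/520 nm, formed by reaction with thiocholine released when cellular AChE in SH-SY5Y cells hydrolyzes acetylthiocholine. Compounds were preincubated 30 min at 37 C before substrate.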

[37] = molecular target: Acetylcholinesterase (Homo sapiens) (UniProt P22303); assay: Acetylcholinesterase (AChE) small molecule antagonists: enzyme-based qHTS assay with human liver microsomes (AID 1347399; calls by dose curve; further: nearly all actives have a fitted effect of over 60% in size); details: Potency: qHTS inhibition; outcome: qHTS inhibition
Outline: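 Recombinant human AChE (50 mU/mL in the enzyme mix) and human liver microsomes (0.25 mg/mL final) were preincubated with compound and NADPH (0.25 mg/mL final) for 30 min at 37 C. Acetylthiocholine/DTNB was then added; thiocholine was read colorimetrically after 10 min at room temperature.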

Measured: Potency

C=CCC1([C@@H](C)CCC)C(=O)NC(=O)NC1=O
not listed: [35] | [36] | [37]
inactive: all other assays above

O=S(=O)(O)c1cccc2c(S(=O)(=O)O)cccc12
inactive: [35] | [36] | [37]

O=C(Oc1ccccc1)c1ccc2ccccc2c1O
inactive: [35] | [36] | [37]

Reference: PubChem BioAssay (Tox21)
